“And” between values parts separate entries of the source, which are not always exact repeats. Identical values can stand only once. Records with an inconclusive call do not appear. The source made the active and inactive calls. Unless noted, calls come from the whole dose curve; as a rule, active = well fitted curve in the direction sought with a large enough effect; inconclusive = small, poorly fitted or top-dose-only effect, or another doubt; inactive = no such curve, though single readings can be large; an effect the other way counts as inactive or inconclusive.
What was measured:
[1] = Cell Viability - BJ (AID 421; calls by dose curve;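 note: potency is the fitted concentration of half-maximal effect; cells exposed to compound for 40 hours at 37 °C before readout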); settings: BJ fibroblast viability, qHTS
How it was run: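 Cytotoxicity as drop in intracellular ATP (CellTiter-Glo, 20 min RT) after 40 hr compound exposure of BJ fibroblasts at 37 °C. Titrations scaled between DMSO and 100 uM tamoxifen, Hill-fitted for AC50.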

[2] = Cell Viability - Mesenchymal (AID 546); settings: mesenchymal cells viability, qHTS; series mostly up to 91.7 µM;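 note: cells exposed to compound for 40 hours before reading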
How it was run: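 Human kidney mesenchymal cells from normal renal glomeruli, 1000 cells/well, rested 5 hr at 37 °C, then treated 40 hr at 37 °C in complete medium. Cellular ATP read by CellTiter-Glo luminescence; AC50 from Hill-equation fits.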

[3] = Cellular Toxicity (caspase-3) HepG2 (AID 654); settings: HepG2 caspase-3 activation, luminescence, 0% = DMSO only, 100% = tamoxifen; series mostly up to 92.2 µM;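 note: cells exposed to compound for 16 hours before reading; 0% = DMSO alone and 100% = caspase signal from 100 µM tamoxifen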
How it was run: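 HepG2 cells (1500/well) were treated 16 h at 37 °C in complete medium, then caspase 3/7 activity was read by Caspase-Glo luminescence. Data were normalized to DMSO and 100 uM tamoxifen; AC50 came from Hill-equation fits of qHTS concentration-response.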

[4] = Cellular Toxicity (caspase-3) HUV-EC-C (AID 656); settings: HUV-EC-C cells, caspase-3 activation (apoptosis), vehicle = 0, 100 µM tamoxifen = 100%; series mostly up to 92.2 µM
How it was run: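 Luminescent caspase-3/7 activation (aminoluciferin substrate cleavage) in HUV-EC-C cells after 16 hr compound exposure, 37°C. Signal normalized to DMSO basal and 100 uM tamoxifen as 100%; AC50 from concentration-response fitted with the Hill equation.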

[5] = Cellular Toxicity (caspase-3) BJ (AID 658); settings: BJ fibroblasts, luminescence, normalized: DMSO 0%, staurosporine 100%; series mostly up to 91.7 µM
How it was run: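 BJ human foreskin fibroblasts, 1000 cells/well, treated 16 hours at 37 °C in complete medium; caspase 3/7 activity by Caspase-Glo luminescence after 1 hr at room temperature. Normalized to DMSO and 10 uM staurosporine; AC50 from Hill fits.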

[6] = Cellular Toxicity (caspase-3) MRC-5 (AID 659); settings: MRC-5 cells, luminescence, normalized: DMSO 0%, 10 µM staurosporine 100%; series mostly up to 91.7 µM
How it was run: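 MRC-5 human normal lung fibroblasts, 1500 cells/well, treated 16 h at 37 °C in complete medium. Caspase 3/7 measured by Caspase-Glo luminescence after 1 h at room temperature. Normalized to DMSO and 10 uM staurosporine; AC50 from Hill fit.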

[7] = Cellular Toxicity (caspase-3) SK-N-SH (AID 661); settings: SK-N-SH caspase-3 activation, qHTS; series mostly up to 91.7 µM
How it was run: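 Human SK-N-SH neuroblastoma cells, 1500/well, were exposed to compounds for 16 hours at 37 °C. Caspase-Glo 3/7 luminescence was normalized to DMSO (basal) and 10 uM staurosporine (100%), and AC50 came from a Hill fit.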

[8] = Cellular Toxicity (caspase-3) Hek293 (AID 664); settings: HEK293 caspase-3 activation, DMSO = 0%, 100 µM tamoxifen = 100%; at 92.2 µM (top of the series);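 note: cells exposed to compound for 16 h at 37 °C before readout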
How it was run: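 HEK293 cells in complete medium treated 16 h at 37 °C, then Caspase-Glo 3/7 luminescence read after 20 min at room temperature. Normalized to DMSO and 100 uM tamoxifen; AC50 from Hill fit of concentration-response.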

[9] = MultiTox-Fluor Cytotoxicity Assay - LYMP1-001 - Dead Cells (AID 946); settings: LYMP1-001 lymphoblastoid cells, dead-cell protease fluorescence; series mostly up to 92.2 µM
How it was run: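 Cytotoxicity as increased dead-cell protease fluorescence (bis-AAF-R110, 485/520 nm), read 60 min after MultiTox-Fluor reagent. Human lymphoblastoid line exposed 16 h; Hill-fitted AC50, with DMSO as 0% and 15 uM tetraoctylammonium bromide as 100%.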

[10] = Cell Viability - LYMP1-002 - Assay at 16 hr (AID 948); settings: LYMP1-002 lymphoblastoid cell viability; series mostly up to 92.2 µM;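 note: 0% = DMSO alone and full effect = 92 µM tetraoctylammonium bromide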
How it was run: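 LYMP1-002 human lymphoblastoid cells, 2500/well; 5 hr 37 C; cpd 16 hr 37 C; CellTiter-Glo 30 min RT; luminescence (ATP). Concentration-response, Hill-fit AC50. Pos ctrl tetraoctylammonium bromide.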

[11] = MultiTox-Fluor Cytotoxicity Assay - LYMP1-002 - Live Cells (AID 955); settings: LYMP1-002 lymphoblastoid live-cell protease fluorescence viability; series mostly up to 46.1 µM; note: % is set by controls: 0 for no effect and ±100 for the full control effect
How it was run: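 Human lymphoblastoid LYMP1-002 cells, 2500/well, treated 16 h at 37 C in complete medium. Live-cell protease activity via GF-AFC fluorescence (Ex/Em 405/510) after 60 min reagent incubation; AC50 from Hill fits.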

[12] = MultiTox-Fluor Cytotoxicity Assay - LYMP1-003 - Dead Cells (AID 961); settings: LYMP1-003 lymphoblastoid cells, dead-cell protease fluorescence; series mostly up to 92.2 µM; note: nearly all actives have a fitted effect of over 70% in size
How it was run: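 Dead-cell protease release, detected as bis-AAF-R110 fluorescence at 485/520 nm, was measured in LYMP1-003 cells after 16 h compound treatment at 37 C. AC50 values came from Hill-modeled qHTS curves normalized to DMSO (0%) and 15 uM tetraoctylammonium bromide (100%).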

[13] = MultiTox-Fluor Cytotoxicity Assay - LYMP1-003 - Live Cells (AID 962); settings: LYMP1-003 lymphoblastoid cells, MultiTox-Fluor live-cell protease fluorescence; series mostly up to 92.2 µM;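 note: 0% = DMSO only and full loss = 92 µM tetraoctylammonium bromide; cytotoxic hits lower the live-cell protease signal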
How it was run: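 LYMP1-003 lymphoblastoid cells, 2500/well in complete medium, treated 16 h at 37 C; live-cell protease cleavage of GF-AFC read by fluorescence (Ex/Em 405/510) after 60 min reagent; AC50 from Hill fits of concentration-response.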

[14] = Cell Viability - LYMP1-003 - Assay at 24 hr (AID 963); settings: LYMP1-003 lymphoblastoid cell viability; series mostly up to 92.2 µM;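 note: plate controls were DMSO only for no effect and tetraoctylammonium bromide positive control for full effect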
How it was run: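 Human lymphoblastoid LYMP1-003 cells, 2500/well, treated 24 h at 37 C in complete medium. Viability read as intracellular ATP by CellTiter-Glo luminescence after 30 min at room temperature; AC50 from Hill-equation fits of qHTS concentration-response.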

[15] = Cell Viability - LYMP2-003 (AID 965); settings: LYMP2-003 lymphoblastoid cell viability; series mostly up to 92.2 µM;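 note: cells exposed to compounds for 24 h before reading; 0% = DMSO only and full effect = 92 µM tetraoctylammonium bromide; nearly all actives have a fitted effect of over 50% in size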
How it was run: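 CellTiter-Glo luminescence (cellular ATP) after 24 h compound exposure at 37 C in complete medium; 2500 cells/well, 5 h settling beforehand. Concentration-response fitted to standard Hill equation for AC50. Tetraoctylammonium bromide served as positive control.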

[16] = Cell Viability - LYMP2-025 (AID 976); settings: LYMP2-025 lymphoblastoid cell viability; series mostly up to 92.2 µM;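 note: plate controls were DMSO only for no effect and tetraoctylammonium bromide control for full effect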
How it was run: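 Human lymphoblastoid LYMP2-025 cells, 2500/well, exposed 24 h at 37 C in complete medium in 1536-well qHTS. Viability as cellular ATP by CellTiter-Glo luminescence; AC50 from Hill fits of concentration-response data.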

[17] = Cell Viability - LYMP2-016 (AID 984); settings: LYMP2-016 lymphoblastoid cell viability, qHTS; series mostly up to 92.2 µM; note: % is set by controls: 0 for no effect and ±100 for the full control effect; nearly all actives have a fitted effect of over 55% in size
How it was run: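 qHTS, 1536-well: 2500 LYMP2-016 cells/well, 5 hr 37 C, compound added, 24 hr 37 C, CellTiter-Glo 30 min RT, luminescence. Tetraoctylammonium bromide positive control. AC50 via Hill fit.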

[18] = Cell Viability - LYMP2-026 (AID 989); settings: LYMP2-026 lymphoblastoid cell viability, qHTS; series mostly up to 92.2 µM; note: % is set by controls: 0 for no effect and ±100 for the full control effect; nearly all actives have a fitted effect of over 50% in size
How it was run: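 Human lymphoblastoid LYMP2-026 cells, 2500/well, exposed to compound 24 h at 37 C in complete medium. Viability as intracellular ATP by CellTiter-Glo luminescence; AC50 from Hill fits of qHTS concentration-response.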

[19] = qHTS Assay for Identification of Small Molecule Inducers of Hypoxia Response (AID 2120; active = well fitted curve in the direction sought with a large enough effect in the signal ratio, with a control signal flat, not every such curve was filed as active; the % refers to the signal ratio; note: 0% is about no effect); settings: hypoxia response reporter cells, beta-lactamase ratio readout; series mostly up to 104 µM
How it was run: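 HRE-bla ME-180 cells in Opti-MEM with 0.5% dialyzed FBS, pre-plated 4-5 h, then compound titration for 17 h at 37 degrees Celsius. CCF4 loaded 2.5 h at room temperature; 460/530 nm ratio gave %Activity and AC50 for induction.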

[20] = biological target: Peroxisome proliferator-activated receptor alpha (Homo sapiens) (UniProt Q07869); assay: qHTS assay for small molecule agonists of the peroxisome proliferator-activated receptor alpha (PPARalpha) signaling pathway (AID 651778); settings: PathHunter PPARalpha complementation, chemiluminescence, 6 h; hits give high values; note: % of control where 0% means no effect
How it was run: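 Enzyme-fragment complementation assay in which ligand-bound PPARalpha translocates and forms an active enzyme that generates chemiluminescence. Cells were plated overnight, exposed to compound for 6 hr at 37 C, and then given detection reagent for 60 min at room temperature.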

Peroxisome proliferator-activated receptor alpha (Homo sapiens), sequence (Q07869 whole entry, looked up, the tested form may be a part): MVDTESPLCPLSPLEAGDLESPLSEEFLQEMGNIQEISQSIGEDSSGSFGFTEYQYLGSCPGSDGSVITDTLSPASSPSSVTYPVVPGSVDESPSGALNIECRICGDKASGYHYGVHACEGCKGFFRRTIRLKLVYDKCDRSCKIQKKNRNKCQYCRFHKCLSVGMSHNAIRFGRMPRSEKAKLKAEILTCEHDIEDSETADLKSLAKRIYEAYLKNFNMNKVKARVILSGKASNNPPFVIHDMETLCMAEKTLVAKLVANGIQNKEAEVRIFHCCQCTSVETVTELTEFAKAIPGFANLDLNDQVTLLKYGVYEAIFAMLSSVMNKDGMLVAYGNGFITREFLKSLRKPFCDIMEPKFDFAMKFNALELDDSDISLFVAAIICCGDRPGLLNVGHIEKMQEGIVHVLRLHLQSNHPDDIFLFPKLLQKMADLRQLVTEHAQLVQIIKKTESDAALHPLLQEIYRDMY

CCCCNC(=O)n1c(NC(=O)OC)nc2ccccc21
inactive: Potency [1] > 92 µM | Potency [2] | outcome [3] | outcome [4] | outcome [5] | outcome [6] | Potency [7] | caspase-3 activation [8] -2.55% | outcome [9] | outcome [10] | outcome [11] | Potency [12] | outcome [13] | outcome [14] | Potency [15] | Potency [16] | Potency [17] | Potency [18] | Potency [19] | max response [20] 0.197% and 0.6%

N#CCBr
inactive: Potency [1] > 92 µM | Potency [2] | outcome [3] | outcome [4] | outcome [5] | outcome [6] | Potency [7] | caspase-3 activation [8] 1.09% | outcome [9] | outcome [10] | outcome [11] | Potency [12] | outcome [13] | outcome [14] | Potency [15] | Potency [16] | Potency [17] | Potency [18] | Potency [19] | max response [20] -0.274%

C=CCO
inactive: Potency [1] > 92 µM | Potency [2] | outcome [3] | outcome [4] | outcome [5] | outcome [6] | Potency [7] | caspase-3 activation [8] 0.437% | outcome [9] | outcome [10] | outcome [11] | Potency [12] | outcome [13] | outcome [14] | Potency [15] | Potency [16] | Potency [17] | Potency [18] | Potency [19] | max response [20] -7.9%

CCBr
inactive: Potency [1] > 92 µM | Potency [2] | outcome [3] | outcome [4] | outcome [5] | outcome [6] | Potency [7] | caspase-3 activation [8] 2.63% | outcome [9] | outcome [10] | outcome [11] | Potency [12] | outcome [13] | outcome [14] | Potency [15] | Potency [16] | Potency [17] | Potency [18] | Potency [19] | max response [20] -2.39%

O=P(OCCCl)(OCCCl)OCCCl
inactive: Potency [1] > 92 µM | Potency [2] | outcome [3] | outcome [4] | outcome [5] | outcome [6] | Potency [7] | caspase-3 activation [8] 4.86% | outcome [9] | outcome [10] | outcome [11] | Potency [12] | outcome [13] | outcome [14] | Potency [16] | Potency [17] | Potency [18] | Potency [19] | max response [20] -2.47%

Nc1cc(Cl)cc(C(=O)O)c1Cl
inactive: Potency [1] > 92 µM | Potency [2] | outcome [3] | outcome [4] | outcome [5] | outcome [6] | Potency [7] | caspase-3 activation [8] -1.19% | outcome [9] | outcome [10] | outcome [11] | Potency [12] | outcome [13] | outcome [14] | Potency [15] | Potency [16] | Potency [17] | Potency [18] | Potency [19] | max response [20] 9.46% and -1.59%

Cl/C=C/CCl
inactive: Potency [1] > 92 µM | Potency [2] | outcome [3] | outcome [4] | outcome [5] | outcome [6] | Potency [7] | caspase-3 activation [8] -1.73% | outcome [9] | outcome [10] | outcome [11] | Potency [12] | outcome [13] | outcome [14] | Potency [15] | Potency [16] | Potency [17] | Potency [18] | Potency [19] | max response [20] -3.36%
